Structures can show the parent of a compound that is named as a salt. ± gives the standard deviation.
The compounds below were run on Jurkat (assay: cell count relative to DMSO control (fraction of control); higher = more cells (less growth inhibition)). Details: 48 h.

SMILES	cell count
CC(C)C(=O)OCC(=O)[C@@]12O[C@H](C3CCCCC3)O[C@@H]1C[C@H]1[C@@H]3CCC4=CC(=O)C=C[C@]4(C)[C@H]3[C@@H](O)C[C@@]12C [Ciclesonide] (concentration: 2.5 µM)	0.838 ± 0.08
CSc1ccc2c(c1)N(CCC1CCCCN1C)c1ccccc1S2 (centres undefined) [Thioridazine·HCl] (concentration: 2.5 µM)	0.646 ± 0.18
Clc1ccc(CSC(Cn2ccnc2)c2ccc(Cl)cc2Cl)cc1 (centres undefined) [Sulconazole Nitrate] (concentration: 25 µM)	0.923 ± 0.11
CO/N=C(\C(=O)N[C@@H]1C(=O)N2C(C(=O)O)=C(COC(N)=O)CS[C@H]12)c1ccco1 [Cefuroxime·Na] (concentration: 25 µM)	0.945 ± 0.051
CC(=O)N(O)CCCCCNC(=O)CCC(=O)N(O)CCCCCNC(=O)CCC(=O)N(O)CCCCCN [Deferoxamine Mesylate] (concentration: 25 µM)	0.496 ± 0.062
CCN(CC)CCNC(=O)c1cc(Cl)c(N)cc1OC [Metoclopramide·HCl] (concentration: 25 µM)	0.758 ± 0.16
O=C(O)c1cc(N=Nc2ccc(O)c(C(=O)O)c2)ccc1O [Olsalazine·Na] (concentration: 25 µM)	0.611 ± 0.042
Cc1cc(C(=O)NNCc2ccccc2)no1 [Isocarboxazid] (concentration: 25 µM)	0.735 ± 0.1
CC1(C)O[C@@H]2C[C@H]3[C@@H]4C[C@H](F)C5=CC(=O)C=C[C@]5(C)[C@@]4(F)[C@@H](O)C[C@]3(C)[C@]2(C(=O)CO)O1 [Fluocinolone Acetonide] (concentration: 25 µM)	0.55 ± 0.08
CCC(=O)O[C@]1(C(=O)SCF)[C@H](C)C[C@H]2[C@@H]3C[C@H](F)C4=CC(=O)C=C[C@]4(C)[C@@]3(F)[C@@H](O)C[C@@]21C [Fluticasone Propionate] (concentration: 25 µM)	1.06 ± 0.053
O=C(O)C(=O)O.[NH-][C@@H]1CCCC[C@H]1[NH-].[Pt+2] [Oxaliplatin] (concentration: 25 µM)	0.326 ± 0.057
CC(c1cc2ccccc2s1)N(O)C(N)=O (centres undefined) [Zileuton] (concentration: 25 µM)	0.839 ± 0.068
CC(C)[N+]1(C)[C@@H]2CC[C@H]1CC(OC(=O)C(CO)c1ccccc1)C2 (some centres undefined) [Ipratropium·Br] (concentration: 25 µM)	0.704 ± 0.18
CC1=C(/C=C/C(C)=C\C=C\C(C)=C\C(=O)O)C(C)(C)CCC1 [Alitretinoin] (concentration: 25 µM)	0.555 ± 0.18
O=C(CCCN1CC=C(n2c(=O)[nH]c3ccccc32)CC1)c1ccc(F)cc1 [Droperidol] (concentration: 25 µM)	0.812 ± 0.095
Nc1ccn([C@H]2CC[C@@H](CO)O2)c(=O)n1 [Zalcitabine (2',3'-Dideoxycytidine)] (concentration: 25 µM)	0.336 ± 0.073
CN(N=O)C(=O)N[C@@H]1[C@@H](O)[C@H](O)[C@@H](CO)O[C@@H]1O [Streptozocin] (concentration: 25 µM)	0.897 ± 0.034
Cn1ccnc1S [Methimazole] (concentration: 25 µM)	0.842 ± 0.092
CNC[C@H](O)c1ccc(O)c(O)c1 [Epinephrine (L-(-)-Epinephrine-(+)-Bitartrate)] (concentration: 25 µM)	0.855 ± 0.14

SMILES	cell count
Nc1c(CC(=O)O)cccc1C(=O)c1ccc(Br)cc1 [Bromfenac] (concentration: 25 µM)	1.05 ± 0.05
Cc1nc2n(c(=O)c1CCN1CCC(c3noc4cc(F)ccc34)CC1)CCCC2O (centres undefined) [Paliperidone] (concentration: 25 µM)	1.06 ± 0.063
COCCc1ccc(OCC(O)CNC(C)C)cc1 (centres undefined) [Metoprolol Tartrate] (concentration: 25 µM)	1.02 ± 0.11
OC(c1cc(C(F)(F)F)nc2c(C(F)(F)F)cccc12)C1CCCCN1 (centres undefined) [Mefloquine·HCl] (concentration: 2.5 µM)	0.813 ± 0.087
COc1c(N2C[C@@H]3CCCN[C@@H]3C2)c(F)cc2c(=O)c(C(=O)O)cn(C3CC3)c12 [Moxifloxacin·HCl] (concentration: 25 µM)	0.632 ± 0.14
COc1cc(CNC(=O)CCCC/C=C/C(C)C)ccc1O [Capsaicin] (concentration: 25 µM)	0.901 ± 0.08
Nc1cc(-c2ccncc2)c[nH]c1=O [Amrinone] (concentration: 25 µM)	0.256 ± 0.064
CC(=O)[C@@]1(O)CC[C@H]2[C@@H]3C[C@H](C)C4=CC(=O)C=C[C@]4(C)[C@@]3(F)[C@@H](O)C[C@@]21C [Fluorometholone] (concentration: 25 µM)	0.639 ± 0.12
CN(C)c1ccc(O)c2c1C[C@H]1C[C@H]3[C@H](N(C)C)C(=O)C(C(N)=O)=C(O)[C@@]3(O)C(=O)C1=C2O [Minocycline] (concentration: 2.5 µM)	0.894 ± 0.04
COc1ccc([C@@H]2Sc3ccccc3N(CCN(C)C)C(=O)[C@@H]2OC(C)=O)cc1 [Diltiazem·HCl] (concentration: 25 µM)	0.359 ± 0.13
C[n+]1ccccc1/C=N/O [Pralidoxime Chloride] (concentration: 25 µM)	0.959 ± 0.1
CCCC(CCC)C(=O)O [Valproic Acid] (concentration: 25 µM)	0.728 ± 0.029
CO/N=C(\C(=O)N[C@@H]1C(=O)N2C(C(=O)OC(C)OC(C)=O)=C(COC(N)=O)CS[C@H]12)c1ccco1 (some centres undefined) [Cefuroxime Axetil] (concentration: 25 µM)	0.895 ± 0.057
CN(C)[C@@H]1C(=O)C(C(N)=O)=C(O)[C@@]2(O)C(=O)C3=C(O)c4c(O)ccc(Cl)c4[C@@H](O)[C@H]3C[C@@H]12 [Demeclocycline·HCl] (concentration: 25 µM)	0.219 ± 0.039
Nc1ccn([C@@H]2CS[C@H](CO)O2)c(=O)n1 [Lamivudine] (concentration: 25 µM)	0.624 ± 0.13
CO[C@H]1/C=C/O[C@@]2(C)Oc3c(C)c(O)c4c(O)c(c5c(nc6cc(C)ccn65)c4c3C2=O)NC(=O)/C(C)=C\C=C\[C@H](C)[C@H](O)[C@@H](C)[C@@H](O)[C@@H](C)[C@H](OC(C)=O)[C@@H]1C [Rifaximin] (concentration: 25 µM)	0.4 ± 0.12
CC[C@H](C)C(=O)O[C@H]1C[C@H](O)C=C2C=C[C@H](C)[C@H](CC[C@@H](O)C[C@@H](O)CC(=O)O)[C@H]21 [Pravastatin·Na] (concentration: 25 µM)	0.771 ± 0.15
CNCCCN1c2ccccc2CCc2ccccc21 [Desipramine·HCl] (concentration: 25 µM)	0.721 ± 0.066
Clc1cccc(Cl)c1NC1=NCCN1 [Clonidine·HCl] (concentration: 25 µM)	0.224 ± 0.083
